Experimental data taken from ChEMBL document CHEMBL3988442, “University of Dundee, Small-Polar-MMV Screening Library” (2021).
Among all 69,000 compounds or so, about 950 (1.4%) showed an effect of 50% or more. This excerpt belongs to a sample that is enriched for strong results.

These molecules were tested on Mycobacterium tuberculosis (assay: Cornell M. t heat shock assay; also: in the data most compounds retested in dose-response had high values).
Type: functional, organism-based
Set-up: dose or concentration left out as unconfirmed
With Cc1cnn(CCNCc2csc(-c3ccc(C(N)=O)cc3)n2)c1 the “Percent Effect” value was -3.906%.
With CNC(=O)[C@H]1CO[C@H]2CCN(c3ncc(F)cn3)C[C@H]2C1.O=C(O)C(F)(F)F the “Percent Effect” value was -11.38%.
CCCNC(c1cccnc1)c1ccc(F)c(C)c1.Cl.Cl (stereo not given) was tested, and the “Percent Effect” value was -18.54%.
For O=C(Cc1ccncc1)N1CCC2(CC1)CC(c1ccccc1)CO2.O=C(O)C(F)(F)F (stereo not given), the “Percent Effect” value was 53.05%.
With CN(CCOc1cccc(F)c1)CC(=O)Nc1ccncc1 the “Percent Effect” value was -17.11%.
With O=C(O)C(F)(F)F.O=C(O)C(F)(F)F.O=C(c1ccc(F)cc1)N1CCN2C[C@H](OCc3ccccn3)C[C@H]2C1 the “Percent Effect” value was 3.711%.
CCc1c(C)nc(-n2nc(-c3cccs3)cc2N)[nH]c1=O was tested, and the “Percent Effect” value was 106.4%.
In the case of O=C(O)C(F)(F)F.O=C(O)C(F)(F)F.O=C(O)C(F)(F)F.c1cncc(COCc2cncc3c2CCN(Cc2ccoc2)C3)c1, the “Percent Effect” value is reported as 2.729%.
In the case of O=C(Cc1ccccn1)N1CCN2C[C@H](Oc3cncnc3)C[C@H]2C1.O=C(O)C(F)(F)F.O=C(O)C(F)(F)F, the “Percent Effect” value is reported as 3.514%.
O=C(O)Cn1ccc(=O)c2cc(F)ccc21 was tested, and the “Percent Effect” value was 12.91%.
For CC1=N[C@@]2(CC[C@@H]3CN(Cc4cccc(Cl)c4)C[C@@H]32)C(=O)N1CC1CC1.O=C(O)C(F)(F)F, the “Percent Effect” value was 3.209%.
In the case of CNC(=O)[C@H]1C[C@@H]2CN(Cc3cccc(C)c3)C[C@H]1O2.O=C(O)C(F)(F)F, the “Percent Effect” value is reported as 19.67%.
For CC(=O)N1CCCC2(C1)CN(C(=O)c1ccncc1)CCO2 (stereo not given), the “Percent Effect” value was -1.478%.
For CS(=O)(=O)N1CCC(C(=O)NC(Cc2ccsc2)c2ccccn2)CC1 (stereo not given), the “Percent Effect” value was -2.015%.
O=C(O)C(F)(F)F.O=C1CC[C@H]2[C@H](CCN2c2ncccn2)N1c1ccccc1 was tested, and the “Percent Effect” value was 21.09%.
Cl.O=C(C1CCC1)N1C[C@@H](c2ccsc2)[C@@H]2CN(C3CCCC3)CC[C@@H]21 was tested, and the “Percent Effect” value was -4.778%.
With Cc1nc(Cn2c3c(ccc2=O)CC(NC(C)C)CC3)cs1.O=C(O)C(F)(F)F.O=C(O)C(F)(F)F (stereo not given) the “Percent Effect” value was 34.33%.
With CS(=O)(=O)NCc1cc(=O)n2c(n1)CN(CC1CC1)CCC2.O=C(O)C(F)(F)F the “Percent Effect” value was 5.307%.
CN(C)Cc1nc(C(=O)N2CCCC(COc3ccc(F)cc3)C2)cs1 (stereo not given) was tested, and the “Percent Effect” value was -4.47%.
With O=C(C1CCC1)N1C[C@@H]2CC[C@H](C1)N(S(=O)(=O)c1ccccc1)C2 the “Percent Effect” value was -12.74%.
For CC(C)(O)CCc1cccc(C(=O)NCc2cnn3cccnc23)c1, the “Percent Effect” value was -5.166%.
Cc1cc(N(C)Cc2cc(C)on2)n2nc(C)c(C)c2n1 was tested, and the “Percent Effect” value was 82.43%.
For Cc1ccc(-c2ccc(C3CNCCO3)nc2)cc1.Cl (stereo not given), the “Percent Effect” value was -12.85%.
With CCN1CCC(CC(=O)NCC(O)c2cccc(OC)c2)CC1 (stereo not given) the “Percent Effect” value was 93.38%.
For O=C(O)C(F)(F)F.O=S(=O)(C1CC1)N1C[C@@H]2COC[C@]2(COc2ccccn2)C1, the “Percent Effect” value was -12.78%.
With CN1CCCCc2c1nc1c(c2N)CCC1.O=C(O)c1cc([N+](=O)[O-])ccc1Cl the “Percent Effect” value was -19.05%.
In the case of CCCN(Cc1cnc2ccccc2n1)Cc1ccccc1OC, the “Percent Effect” value is reported as 19.04%.
With CCN(CC)Cc1cn2c(n1)CN(C(=O)c1cc(C)on1)CC2.O=C(O)C(F)(F)F the “Percent Effect” value was -2.302%.
With Cc1ccc(N2CC[C@H]3O[C@H](C(=O)N4CCCCO4)CC[C@H]32)nn1.O=C(O)C(F)(F)F the “Percent Effect” value was 36.81%.
Cc1nc(COC[C@H]2CCC[C@@]23CN(C(C)C)CCO3)cs1.O=C(O)C(F)(F)F was tested, and the “Percent Effect” value was -25.66%.
In the case of CN(C)CCO[C@@H]1CC[C@H]2[C@H]1OCCN2C(=O)c1ccnnc1.O=C(O)C(F)(F)F, the “Percent Effect” value is reported as -33.17%.
In the case of COc1ccc(C)cc1CNC(=O)C1=NN(c2ccccc2)C(=O)CN1, the “Percent Effect” value is reported as 30.82%.
For Cc1ccc2c(c1)C1(CCNCC1)CC2OCC1CC1 (stereo not given), the “Percent Effect” value was 13.82%.
FC(F)(F)c1ccc(-c2cc(NC3CCNCC3)nc3[nH]ccc23)nc1 was tested, and the “Percent Effect” value was 16.27%.
For CN1C(=O)C(c2ccccc2)CC12CCN(CCO)CC2.O=C(O)C(F)(F)F (stereo not given), the “Percent Effect” value was -21.97%.
With Cc1nc(Nc2ncc(C)s2)cc(C2CCCN2)n1.Cl (stereo not given) the “Percent Effect” value was 6.055%.
CSc1ccc(-c2cc(CN)nc3ccnn23)cc1.Cl was tested, and the “Percent Effect” value was 4.059%.
With Cn1cc(C2CC(=O)NC23CCN(Cc2ccncc2)CC3)cn1.O=C(O)C(F)(F)F.O=C(O)C(F)(F)F (stereo not given) the “Percent Effect” value was -12.84%.
In the case of CCc1[nH]c2c(CNc3nccc(N)n3)cc(C)cc2c1C, the “Percent Effect” value is reported as 83.04%.
In the case of CCCNC(=O)CCNc1cncc(-n2nc(C)cc2C)n1, the “Percent Effect” value is reported as -16.72%.
In the case of CC(C)N(C(=O)Cn1c(-c2ccco2)cc2cccnc21)C(C)C.Cl, the “Percent Effect” value is reported as 22.85%.
In the case of COC(=O)N1CCC2(CC1)N=C(CCC(C)C)NC2=O, the “Percent Effect” value is reported as 95.71%.
With COc1nc2cc(C)ccc2cc1CN(C)Cc1n[nH]c2c1CCCC2 the “Percent Effect” value was 2.274%.
With Cc1ccc(CN2CCC3(C2)C(=O)N(CC2CC2)c2ccccc23)s1.O=C(O)C(F)(F)F (stereo not given) the “Percent Effect” value was 22.05%.
For CN(C)S(=O)(=O)NCc1nc(-c2cccc(F)c2)c(-c2ccccn2)[nH]1, the “Percent Effect” value was 62.81%.
In the case of Cc1cc(C(=O)NC2CCN(CC(N)=O)CC2)nn1C(C)(C)C, the “Percent Effect” value is reported as 61.29%.
Cc1ccc(C(=O)N2CC3(CCNCC3)c3cc(Cl)ccc32)cn1.O=C(O)C(F)(F)F.O=C(O)C(F)(F)F was tested, and the “Percent Effect” value was 1.032%.
For CC(C)CCOCCNC(=O)Nc1cc(C(F)(F)F)c[nH]c1=O, the “Percent Effect” value was 62.92%.
In the case of COCCN1CCCC2(CCC(=O)N2Cc2cccnc2)C1.O=C(O)C(F)(F)F (stereo not given), the “Percent Effect” value is reported as -18.4%.
In the case of COc1ccc(O[C@H]2COCCN(Cc3c[nH]c4ccccc34)C2)cc1, the “Percent Effect” value is reported as 47.94%.
With O=C(CS(=O)(=O)c1ccccn1)NC1CCCc2ccccc21 (stereo not given) the “Percent Effect” value was 34.88%.
With O=C(O)C(F)(F)F.O=C(O)C(F)(F)F.O=C1C[C@H]2[C@@H](CCN2C(=O)Cc2ccsc2)N1Cc1cccnc1 the “Percent Effect” value was -3.092%.
For O=C(O)C(F)(F)F.O=C(O)C(F)(F)F.c1cnc(N2CCOC3(CCN(CC4CCCCC4)CC3)C2)nc1, the “Percent Effect” value was 13.11%.
For CN(Cc1cccc(C(=O)Nc2ccnn2C)c1)CC1(C)COC1, the “Percent Effect” value was -8.064%.
For COCCN1CC[C@@H]2OC(COCC(=O)N3CCCC3)CC[C@@H]21.O=C(O)C(F)(F)F (stereo not given in full), the “Percent Effect” value was -19.46%.
For CCOc1cc(CN(C)CC(=O)O)ccc1OC(F)F.Cl, the “Percent Effect” value was -22.89%.
With O=C1NCCCCC1NC(=O)N1CCCc2cc(F)ccc21 (stereo not given) the “Percent Effect” value was -1.562%.
With COC[C@@]12CCC[C@@H]1CN(C(=O)Cc1ccccn1)C2.O=C(O)C(F)(F)F the “Percent Effect” value was 12.87%.
Cc1cc(CN2CCCC2c2noc(C3CC3)n2)c2ccccc2n1 (stereo not given) was tested, and the “Percent Effect” value was 31.64%.
In the case of Cc1cc(CNc2cncc(C(=O)N(C)C)n2)c2[nH]c(C)c(C)c2c1, the “Percent Effect” value is reported as -11.36%.
With Cc1cncc(C(=O)N2C[C@@H]3CN(S(C)(=O)=O)CCO[C@@H]3C2)c1.O=C(O)C(F)(F)F the “Percent Effect” value was 15.78%.
In the case of Cc1cccc(-c2noc(CN3CCOCC3C)n2)c1 (stereo not given), the “Percent Effect” value is reported as -19.27%.
CC(Nc1nc(-c2ccncc2)nc2c1CCNC2)c1ccccc1 (stereo not given) was tested, and the “Percent Effect” value was 18.8%.
With COc1ncccc1CN1C[C@@H]2COC[C@]2(CNS(C)(=O)=O)C1.O=C(O)C(F)(F)F.O=C(O)C(F)(F)F the “Percent Effect” value was -54.94%.
In the case of COc1cccc(OC)c1CN1CC(O)CN(S(C)(=O)=O)CC1=O (stereo not given), the “Percent Effect” value is reported as 55.83%.
With Cc1[nH]/c(=N\C(=O)c2csc(NCC(C)C)n2)sc1C the “Percent Effect” value was 103.2%.
In the case of CCn1cc(CNc2ccc(Br)c(OC)c2)cn1, the “Percent Effect” value is reported as -14.65%.
With CS(=O)(=O)N1CCN(c2ccnc(N3CCCC3)n2)CC1 the “Percent Effect” value was 3.373%.
CNc1ncc2c(n1)CN(CCc1ccc(F)cc1)C2=O was tested, and the “Percent Effect” value was -20.93%.
Fc1ccccc1CC1CCN(Cc2ccccn2)CC1 was tested, and the “Percent Effect” value was 54.97%.
CCn1ccc2ccnc(CC3CN(C(=O)Cn4ccnc4C)C3)c21.O=CO was tested, and the “Percent Effect” value was -10.71%.
In the case of Cc1ccc(C(CCNCCN(C)C)C2CCOC(C)(C)C2)cc1.O=C(O)C(=O)O (stereo not given), the “Percent Effect” value is reported as 1.762%.
For CCOC(=O)N1CCC2(CC1)N=C(CCC(C)C)NC2=O, the “Percent Effect” value was 12.74%.
With Cc1ccc(C(C)N(C)Cc2nc3c(cnn3C)c(=O)[nH]2)cc1 (stereo not given) the “Percent Effect” value was 36.86%.
With Cc1cc(NC2CCN(Cc3ccccn3)CC2)n2nc(C)c(C)c2n1 the “Percent Effect” value was 3.704%.
With Cn1cc(CN2C[C@H](Oc3ncccc3F)[C@H]3OCCC[C@H]32)cn1.O=C(O)C(F)(F)F.O=C(O)C(F)(F)F.O=C(O)C(F)(F)F the “Percent Effect” value was -12.51%.
For COc1ncc(-c2cc(-c3ccn(C)c3)nc(N)c2C#N)cn1, the “Percent Effect” value was -43.44%.
For COc1cccc(CN2CCCCC2c2n[nH]cc2-c2cc(C)no2)c1.Cl (stereo not given), the “Percent Effect” value was 13.26%.
In the case of CNC(=O)c1cccc(C2CNCCN2C(=O)c2cccc(F)c2)c1.Cl (stereo not given), the “Percent Effect” value is reported as -24.93%.
For Cl.NC(=O)C1CN(c2ccc(F)cc2)CCN1 (stereo not given), the “Percent Effect” value was 7.399%.
In the case of COc1cc(CN2CCn3c(CO)nnc3C2)ccc1OC(C)C.O=C(O)CC(O)(CC(=O)O)C(=O)O, the “Percent Effect” value is reported as -10.49%.
For Cc1ccc2c(c1)OCCCC2NCc1nnc2n1CCCCC2 (stereo not given), the “Percent Effect” value was -7.759%.
c1ccc(O[C@H]2COCCN(Cc3cccc4c3OCO4)C2)cc1 was tested, and the “Percent Effect” value was -21.01%.
With O=C(c1c[nH]c2ccccc2c1=O)N1CCSCC1 the “Percent Effect” value was 105.4%.
In the case of CCOc1ccccc1C1CCCN1.Cl (stereo not given), the “Percent Effect” value is reported as 3.065%.
Cc1cc(C)c(CNC(=O)NCC2CCOC2)c(=O)[nH]1 (stereo not given) was tested, and the “Percent Effect” value was -20.09%.
With Br.O=C(CN(C1=NCCCC1)c1ccccc1)c1ccc2c(c1)OCCO2 the “Percent Effect” value was -15.61%.
With NC(=O)Cc1ccc(OCc2noc(C(=O)N3CCCC3)n2)cc1 the “Percent Effect” value was -10.23%.
c1ccc(-c2nc(CNCCn3cccn3)cs2)nc1 was tested, and the “Percent Effect” value was -25.33%.
For COCCNC(=O)c1cn(C(C)(C)C)c2ncccc12, the “Percent Effect” value was 84.66%.
